Laboratory results as given in PubChem BioAssay (NCI).
“And” between values parts separate entries of the source, which are not always exact repeats. Equal entries are not always repeated. This is part of a sample that, as a whole, favours compounds with a hit. Of some 79,000 tested, about 15% had one in any assay. The source holds several records for some structures; these can differ, active in one and inactive in another. The source made the active and inactive calls. Rule as the data show it: active = growth inhibition above about 70%; inactive = the rest.

What was measured:
[1] = NCI Yeast Anticancer Drug Screen. Data for the mlh1 strain (AID 171);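 also: 0% = growth of vehicle-treated control cultures of the same strain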; conditions: S. cerevisiae mlh1 strain growth inhibition, stronger effect = higher value
Outline: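 Compounds are applied to a genetically altered yeast strain, and its growth is compared with that of vehicle-treated cultures to give percent inhibition.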

[2] = NCI Yeast Anticancer Drug Screen. Data for the sgs1 strain (AID 173);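 also: 0% = growth of vehicle-only control cultures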; conditions: S. cerevisiae sgs1 mutant, stronger effect = higher value
Outline: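 Compounds applied to genetically altered yeast; growth compared with vehicle-treated cultures to give % inhibition.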

[3] = NCI Yeast Anticancer Drug Screen. Data for the mlh1 rad18 strain (AID 175); conditions: S. cerevisiae mlh1 rad18 strain growth inhibition, stronger effect = higher value
Outline: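 Cells of a genetically altered yeast strain, deficient in DNA damage repair, were treated with compound. Their growth was then compared with that of vehicle-treated cultures to give inhibition.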

[4] = NCI Yeast Anticancer Drug Screen. Data for the rad18 strain (AID 177); conditions: S. cerevisiae rad18 mutant growth inhibition, stronger effect = higher value
Outline: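 Compounds are applied to a repair-deficient yeast strain, and growth is compared with that of vehicle-treated cultures to give percent inhibition.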

[5] = NCI Yeast Anticancer Drug Screen. Data for the rad52 strain (AID 147);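 also: 0% = growth of vehicle-treated control cultures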; conditions: S. cerevisiae rad52 mutant growth inhibition, stronger effect = higher value
Outline: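 DNA repair-defective yeast; compound exposure; growth scored against vehicle controls.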

[6] = NCI Yeast Anticancer Drug Screen. Data for the wt1 strain (AID 149);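 also: 0% = growth of vehicle-treated wt1 cultures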; conditions: S. cerevisiae wt1 strain (SPY 50644) growth inhibition, stronger effect = higher value
Outline: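 Readout: yeast growth inhibition, normalised to vehicle controls, in the wt1 strain exposed to test compounds.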

[7] = NCI Yeast Anticancer Drug Screen. Data for the rad50EPP+ strain (AID 151);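 also: 0% = growth of vehicle-treated control cultures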; conditions: S. cerevisiae rad50 mutant strain, stronger effect = higher value
Outline: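 rad50EPP+ yeast treated with test compounds. Readout: growth vs vehicle control.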

[8] = NCI Yeast Anticancer Drug Screen. Data for the rad50 strain (AID 155);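 also: 0% = growth of vehicle-only cultures of the same strain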; conditions: S. cerevisiae rad50 strain growth inhibition, stronger effect = higher value
Outline: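 Compounds were tested on a yeast strain with an engineered DNA damage repair alteration; the reported value is growth inhibition normalised to vehicle treatment.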

[9] = NCI Yeast Anticancer Drug Screen. Data for the mec2-1 strain (AID 157); conditions: S. cerevisiae mec2-1 strain, stronger effect = higher value
Outline: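 Growth inhibition is read against vehicle-treated controls after compound exposure of the mec2-1 yeast strain, which is defective in DNA damage repair or cell cycle control.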

[10] = NCI Yeast Anticancer Drug Screen. Data for the rad14 strain (AID 159);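 also: 0% = growth of vehicle-treated control cultures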; conditions: S. cerevisiae rad14 strain growth inhibition, stronger effect = higher value
Outline: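 Compound-treated yeast with a defined DNA-repair lesion; growth inhibition normalised to vehicle-treated cultures.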

[11] = NCI Yeast Anticancer Drug Screen. Data for the sgs1 mgt1 strain (AID 161);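 also: 0% = growth of cultures given vehicle only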; conditions: S. cerevisiae sgs1 mgt1 strain, stronger effect = higher value
Outline: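 Yeast cells carrying a defined DNA-repair defect were exposed to test compounds. Growth inhibition was measured relative to vehicle-treated controls.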

[12] = NCI Yeast Anticancer Drug Screen. Data for the CLN2oe strain (AID 163);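 also: 0% = growth of vehicle-only control cultures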; conditions: S. cerevisiae CLN2oe strain, stronger effect = higher value
Outline: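 Compound-treated yeast; growth vs vehicle ctrl = % inhibition. Genetically altered strain (cell-cycle control).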

[13] = NCI Yeast Anticancer Drug Screen. Data for the cln2 rad14 strain (AID 165);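 also: 0% = growth equal to vehicle treated cultures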; conditions: S. cerevisiae cln2 rad14 strain, stronger effect = higher value
Outline: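 Growth inhibition, relative to vehicle-treated controls, is the read-out. The test organism is a yeast strain with defined genetic alterations, cln2 rad14.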

[14] = NCI Yeast Anticancer Drug Screen. Data for the bub3 strain (AID 167); conditions: S. cerevisiae bub3 mutant strain, stronger effect = higher value
Outline: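 Growth of a checkpoint-deficient yeast mutant is measured after compound exposure. Values represent inhibition relative to vehicle.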

[15] = NCI Yeast Anticancer Drug Screen. Data for the wt2 strain (AID 169);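 also: 0% = growth of vehicle-treated yeast cultures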; conditions: S. cerevisiae wt2 strain growth inhibition, stronger effect = higher value
Outline: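 Compound exposure of yeast; growth compared with vehicle controls; inhibition reported.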

[16] = NCI Yeast Anticancer Drug Screen. Data for the mgt1 strain (AID 153); conditions: S. cerevisiae mgt1 mutant growth inhibition, stronger effect = higher value
Outline: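 Growth inhibition relative to vehicle controls was scored for the mgt1 yeast strain after compound exposure.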

[17] = at 5.0 µM (retest, dose inferred, filed as 0.5)
[18] = at 50.0 µM (retest, dose inferred, filed as 5.0)

Measured: growth inhibition

O=C(Oc1ccc2c(c1)CN(Cc1ccccc1)CO2)c1ccccc1
active: [2]; at 100.0 µM 70% | [3]; at 50.0 µM 83% | [4]; at 100.0 µM 72%
inactive: [1]; at 1.2 µM 6% | [1]; at 3.7 µM 3% | [1]; at 11.0 µM 7% | [1]; at 33.0 µM 4% | [1]; at 100.0 µM 37% | [2]; at 1.2 µM 4% | [2]; at 3.7 µM 9% | [2]; at 11.0 µM 17% | [2]; at 33.0 µM 42% | [3]; [17] -9% | [3]; [18] 49% | [4]; at 1.2 µM 17% | [4]; at 3.7 µM 15% | [4]; at 11.0 µM 19% | [4]; at 33.0 µM 28%

CN(C)CCOC1(Cc2ccc(F)cc2)CCC(C(C)(C)C)CC1 (centres undefined)
-1% (inactive) and 92% (active): [9]; [18]
38.3% (inactive) and 99.1% (active): [8]; at 50.0 µM
15.3% (inactive) and 99.3% (active): [13]; at 50.0 µM
65% (inactive) and 92% (active): [8]; [18]
56% (inactive) and 99% (active): [14]; [18]
inactive: [5]; at 1.2 µM 8% | [5]; at 3.7 µM 5% | [5]; at 11.0 µM -4% | [5]; at 33.0 µM 7% | [6]; at 1.2 µM 10% | [6]; at 3.7 µM 6% | [6]; at 11.0 µM -11% | [6]; at 33.0 µM -5% | [7]; at 1.2 µM -1% | [7]; at 3.7 µM -13% | [7]; at 11.0 µM -27% | [7]; at 33.0 µM -61% | [7]; at 100.0 µM 68% | [8]; at 1.2 µM -10% | [8]; at 3.7 µM 6% | [8]; [17] 4% and -18% | [8]; at 11.0 µM 14% | [8]; at 33.0 µM 53% | [9]; at 1.2 µM -12% | [9]; at 3.7 µM -10% | [9]; [17] -12% and -13% | [9]; at 11.0 µM -8% | [9]; at 33.0 µM 19% | [10]; at 1.2 µM 6% | [10]; at 3.7 µM 7% | [10]; at 11.0 µM 10% | [10]; at 33.0 µM 66% | [11]; [17] -1% and -5% | [12]; at 1.2 µM -5% | [12]; at 3.7 µM -5% | [12]; at 11.0 µM -5% | [12]; at 33.0 µM -2% | [13]; [17] 17% and -22% | [13]; [18] 34% and 51% | [14]; at 1.2 µM -4% | [14]; at 3.7 µM -4% | [14]; [17] 10% and -19% | [14]; at 11.0 µM -1% | [14]; at 33.0 µM 7% | [15]; at 1.2 µM 1% | [15]; at 3.7 µM -1% | [15]; at 11.0 µM -1% | [15]; at 33.0 µM 16% | [1]; at 1.2 µM 2% | [1]; at 3.7 µM 7% | [1]; at 11.0 µM 11% | [1]; at 33.0 µM 58% | [2]; at 1.2 µM 32% | [2]; at 3.7 µM 16% | [2]; at 11.0 µM 18% | [2]; at 33.0 µM 56% | [3]; [17] 7% and -11% | [4]; at 1.2 µM -9% | [4]; at 3.7 µM -23% | [4]; at 11.0 µM -2% | [4]; at 33.0 µM 18%
active: [5]; at 100.0 µM 98% | [6]; at 100.0 µM 95% | [8]; at 100.0 µM 97% | [9]; at 100.0 µM 98% | [10]; at 100.0 µM 98% | [11]; [18] 75% and 83% | [11]; at 50.0 µM 92.8% and 99.1% | [12]; at 100.0 µM 98% | [14]; at 100.0 µM 98% | [15]; at 100.0 µM 99% | [1]; at 100.0 µM 98% | [2]; at 100.0 µM 99% | [3]; [18] 94% and 99% | [3]; at 50.0 µM 97.8% and 99.3% | [4]; at 100.0 µM 98%
18.8% (inactive) and 99.2% (active): [9]; at 50.0 µM
46.3% (inactive) and 99.2% (active): [14]; at 50.0 µM

CCOC(=O)C(Br)C(Br)c1ccccc1Cl (centres undefined)
active: [5]; at 11.0 µM 83% | [5]; at 33.0 µM 99% | [5]; at 100.0 µM 99% | [6]; at 33.0 µM 99% | [6]; at 100.0 µM 99% | [16]; at 33.0 µM 99% | [16]; at 100.0 µM 99% | [8]; at 33.0 µM 99% | [8]; [18] 99% | [8]; at 50.0 µM 99.7% | [8]; at 100.0 µM 99% | [9]; at 33.0 µM 99% | [9]; [18] 100% | [9]; at 50.0 µM 99.8% | [9]; at 100.0 µM 99% | [10]; at 33.0 µM 98% | [10]; at 100.0 µM 99% | [11]; [18] 99% | [11]; at 50.0 µM 99.8% | [12]; at 33.0 µM 99% | [12]; at 100.0 µM 99% | [13]; [18] 99% | [13]; at 50.0 µM 99.4% | [14]; at 33.0 µM 98% | [14]; [18] 99% | [14]; at 50.0 µM 99.8% | [14]; at 100.0 µM 99% | [15]; at 11.0 µM 93% | [15]; at 33.0 µM 99% | [15]; at 100.0 µM 99% | [1]; at 11.0 µM 92% | [1]; at 33.0 µM 99% | [1]; at 100.0 µM 99% | [2]; at 11.0 µM 94% | [2]; at 33.0 µM 99% | [2]; at 100.0 µM 99% | [3]; [18] 99% | [3]; at 50.0 µM 99.5% | [4]; at 11.0 µM 89% | [4]; at 33.0 µM 99% | [4]; at 100.0 µM 99%
inactive: [5]; at 1.2 µM 6% | [5]; at 3.7 µM 23% | [6]; at 1.2 µM -4% | [6]; at 3.7 µM 7% | [6]; at 11.0 µM 46% | [16]; at 1.2 µM 0% | [16]; at 3.7 µM 14% | [16]; at 11.0 µM 61% | [8]; at 1.2 µM 5% | [8]; at 3.7 µM 17% | [8]; [17] 23% | [8]; at 11.0 µM 68% | [9]; at 1.2 µM 0% | [9]; at 3.7 µM 12% | [9]; [17] 30% | [9]; at 11.0 µM 47% | [10]; at 1.2 µM 0% | [10]; at 3.7 µM 10% | [10]; at 11.0 µM 47% | [11]; [17] 46% | [12]; at 1.2 µM -2% | [12]; at 3.7 µM 3% | [12]; at 11.0 µM 47% | [13]; [17] 13% | [14]; at 1.2 µM -1% | [14]; at 3.7 µM 7% | [14]; [17] 22% | [14]; at 11.0 µM 47% | [15]; at 1.2 µM -2% | [15]; at 3.7 µM 22% | [1]; at 1.2 µM 9% | [1]; at 3.7 µM 23% | [2]; at 1.2 µM 10% | [2]; at 3.7 µM 34% | [3]; [17] 39% | [4]; at 1.2 µM 10% | [4]; at 3.7 µM 29%
